Bioassay records (PubChem BioAssay)
Methyltransferases: Primary Screen for Target Class Profiling of Small Molecule Inhibitors of Methyltransferases | 3.9% of 25,000 active | purified enzyme, MTase-Glo SAH luminescence; active compounds read low | calls only at 40 µM; call rule not given here
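Each enzyme was reacted with SAM and its substrate, with compounds tested once at 40 uM; SAH formed was read by MTase-Glo luminescence.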
Of the large screens only hits and unclear results are named; the others gave an inactive call; ! = not confirmed by another sample. This excerpt belongs to a sample that is enriched for hits.

Cc1cc(C)c(S(=O)(=O)n2cc(C)cc2C)c(C)c1	Methyltransferases active
COc1ccc(C2CC(=O)c3cc(-c4nc(-c5cccc([N+](=O)[O-])c5)cs4)c(=O)n(-c4ccccc4N)c3C2)cc1 (configuration not stated)	Methyltransferases active
c1nc(NC2CCCCCC2)c2cc(CNC[C@H]3CCCO3)sc2n1	none
COc1cccc(Nc2ncc3c(n2)C(C)(C(=O)N2CCN(c4ccccn4)CC2)CC3)c1 (configuration not stated)	none
COc1ccc2cc3n(c2c1)CC(C)(C(=O)NC1CCCCC1)N(c1ccc2c(c1)OCCO2)C3=O (configuration not stated)	none
O=C(O)c1cc(N(Cc2ccc(C3CCCCC3)cc2)C(=O)c2ccc(Oc3ccccc3)cc2)ccc1O	Methyltransferases active
CCOc1ccc(CCN2C(=O)c3cc4ccccc4n3CC2(C)C(=O)NCCC(C)C)cc1OCC (configuration not stated)	none
Cc1nnc(N2CCC3(CCC(=O)N(CCCN(C)C)C3)CC2)c2ccccc12	none
O=C(NCc1ccc(Cl)cc1)c1ccc2c(=O)[nH]c3c(C(=O)NC4CCCC4)sc(=S)n3c2c1	Methyltransferases active
CCCn1c(=O)c2ccccc2n2c(=O)n(Cc3cccc(OC)c3)nc12	none
C[C@]12CC[C@@H]3c4ccc(O)c(O)c4CC[C@H]3[C@@H]1CCC2=O	Methyltransferases active
C[C@H](Oc1ccc(S(C)(=O)=O)cc1C(=O)N1CCN(c2ncc(C(F)(F)F)cc2F)CC1)C(F)(F)F	none
C=C1C(=O)O[C@H]2C1CCC(C)=C1C(=O)C=C(C)[C@@]12O (some centres not stated)	none
CCC1(N2CCN(C(=O)Nc3cc(C)ccc3OC)CC2)CCN(C(=O)C(C)C)C1 (configuration not stated)	none
O=C(CCc1nnc2n(Cc3ccc(Cl)cc3)c(=O)c3ccccc3n12)N1CCN(c2ncccn2)CC1	none
O=C(NCCNC(=O)c1cccnc1)c1cccnc1	none
O=C(/C=C/c1ccccc1)OCC1=CC[C@@H]2C(C(=O)O)=CO[C@@H](O[C@@H]3O[C@H](CO)[C@@H](O)[C@H](O)[C@H]3O)[C@H]12	none
CCOC(=O)c1cc2n(n1)CC(C)(C(=O)NC1CCCC1)N(c1cccc(OC)c1)C2=O (configuration not stated)	none
Cc1ccc(-c2nnc3n(CCc4ccccc4)c(=O)c4ccccc4n23)cc1	none
CCCCNC(=O)CCc1nnc2n(CCc3ccccc3)c(=O)c3ccccc3n12	none
O=S(=O)(c1ccccc1)c1nnn2c1nc(NC1CCN(Cc3ccccc3)CC1)c1cc(Cl)ccc12	none
N[C@@H](Cc1c[nH]c2ccccc12)C(=O)O	none
CC12CCC3c4ccc(OC5OC(C(=O)O)C(O)C(O)C5O)cc4CCC3C1CCC2O (configuration not stated)	none
O=C1Nc2ccc(Cl)cc2[C@@](C#CC2CC2)(C(F)(F)F)O1	Methyltransferases active!
CCCCN1C(=O)c2cc(C(=O)Nc3ccccc3C)nn2CC1(C)C(=O)NC1CCCC1 (configuration not stated)	none
CCOC(=O)c1cc2n(n1)CC(C)(C(=O)NCc1ccccc1)N(c1cccc(Cl)c1C)C2=O (configuration not stated)	none
CN1C(=O)c2ccccc2NC(=O)[C@]12O[C@@H]2c1cccc(O)c1	none
Cc1ccc(CNC(=O)CSc2nnc3n(CC(C)C)c(=O)c4cc(F)ccc4n23)cc1	none
Cn1cncc1C(N)(c1ccc(Cl)cc1)c1ccc2c(c1)c(-c1cccc(Cl)c1)cc(=O)n2C (configuration not stated)	Methyltransferases active
CC(C)CNC(=O)c1ccc2c(=O)n(C(C)C)c3nn(C)c(=O)n3c2c1	none
CCCn1c(=O)c2ccc(C(=O)NCC(C)C)cc2n2c(SCC(=O)c3ccc(OC)cc3)nnc12	none
COc1cc(Nc2c(C#N)cnc3cc(OCCCN4CCN(C)CC4)c(OC)cc23)c(Cl)cc1Cl	Methyltransferases active
O=C(CCn1ccc2cc(S(=O)(=O)N3CCCCC3)ccc21)NCCC1=CCCCC1	none
OC[C@H](Cc1ccccc1)Nc1nc(Oc2ccc3c(c2)CCC3)nc2c1ncn2Cc1ccc(-c2ccccc2)cc1	Methyltransferases active
CC(C)n1nc(-c2ccc3oc(N)nc3c2)c2c(N)ncnc21	none
CCCCCOc1ccc(-c2ccc(-c3ccc(C(=O)N[C@H]4C[C@@H](O)[C@@H](O)NC(=O)[C@@H]5[C@@H](O)[C@@H](C)CN5C(=O)[C@H]([C@@H](C)O)NC(=O)[C@H]([C@H](O)[C@@H](O)c5ccc(O)cc5)NC(=O)[C@@H]5C[C@@H](O)CN5C(=O)[C@H]([C@@H](C)O)NC4=O)cc3)cc2)cc1	none
CC1(C(=O)NC2CCCCC2)Cn2c(cc3sccc32)C(=O)N1CCc1ccc(Cl)cc1 (configuration not stated)	none
CC(C)CNC(=O)c1ccc2c(=O)n(C(C)C)c3nn(CC(=O)NCc4ccccc4)c(=O)n3c2c1	none
CC1(C(=O)NC2CCCCCCC2)Cn2c(ccc2-c2ccccc2)C(=O)N1Cc1ccccc1 (configuration not stated)	none
Cc1ccc(NC(=O)Cn2nc3n(CCc4ccccc4)c(=O)c4ccccc4n3c2=O)c(C)c1	none
COc1ccc(OC)c(S(=O)(=O)N2CCCC3(CC2)CNC(=O)O3)c1 (configuration not stated)	none
O=C(Cn1nc2n(Cc3ccc(F)cc3)c(=O)c3ccccc3n2c1=O)Nc1cc(F)ccc1F	none
C=C(C)C1CCC2(C(=O)OC3OC(COC4OC(CO)C(O)C(O)C4O)C(OC4OC(C)C(O)C(O)C4O)C(O)C3O)CCC3(C(=O)O)C(CCC4C5(C)CCC(=O)C(C)(C)C5CCC43C)C12 (configuration not stated)	none
CCCC1c2ccc(C)n2CCN1C(=O)Nc1ccc(Cl)cc1 (configuration not stated)	none
COc1cc2nc(N3CCCC3)nc(NCCCCCN3CCCC3)c2cc1OC	Methyltransferases active!
CCCCNc1ccc(-c2ccc(CN3CCOCC3)cn2)c(NC2CCC(O)CC2)c1 (configuration not stated)	none
CC1(C(=O)NC2CCCCC2)Cn2c(cc3occc32)C(=O)N1Cc1ccc(Cl)cc1 (configuration not stated)	none
N=C(N)c1ccc(OCCCCCOc2ccc(C(=N)N)cc2)cc1 (tested in a mixture with another compound)	Methyltransferases active
Cc1ccc(NC(=O)CSc2nnc3n(Cc4ccc(F)cc4)c(=O)c4ccccc4n23)cc1	none
CC1CCCCCCCc2cc(O)cc(O)c2C(=O)O1 (configuration not stated)	Methyltransferases active
CC1(C(=O)NC2CCCCC2)Cn2c(cc3ccccc32)C(=O)N1Cc1cccc(Cl)c1 (configuration not stated)	none
CCOC(=O)c1cc2n(n1)CC(C)(C(=O)NC1CCCC1)N(c1cccc(F)c1)C2=O (configuration not stated)	none
Nc1nc(NC2CC2)cc(-c2cccc(Cl)c2Cl)n1	Methyltransferases active
Cn1ncc2c(C(=O)NC3CCCCCC3)cc(C(C)(C)C)nc21	none
CC1(C(=O)NC2CCCCCCC2)Cn2c(cc3sccc32)C(=O)N1CCCN1CCOCC1 (configuration not stated)	none
Cc1nc(N2CCCC2)nc(N2CCC3(CC2)OCCCC3O)c1C (configuration not stated)	none
O=C(CCc1nnc2n(Cc3ccc(F)cc3)c(=O)c3ccccc3n12)N1CCN(C2CCCCC2)CC1	none
O=S(=O)(Cc1ccccc1)N1CCC(n2cnnc2C2CC2)CC1	none
